Results filed as inconclusive are left out. Unless noted, calls follow the shape of the dose curve; as a rule, active = well fitted curve in either direction with a large enough effect (not every such curve was filed as active); inconclusive = small, poorly fitted or top-dose-only effect, or another doubt; inactive = flat fitted curve, though single readings scatter.
Columns and labels:
[1] = AP1 Signaling Pathway (AID 357); details: ME-180 AP-1-bla reporter, EGF-induced, beta-lactamase ratio, 5 h; at 17.2 µM (top of the series) unless noted;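 also: ME-180 reporter cells stimulated with EGF at its EC50 level; % is scaled to controls: 0 for no effect and ±100 for the full control effect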
Summary of the method: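 A ratiometric CCF4 readout (405 nm excitation; 460 and 530 nm emission) quantified AP-1-driven beta-lactamase in ME-180 cells after 5 h with compound and EC50 EGF; AC50 values were derived for activators and inhibitors.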

[2] = NFAT Signaling Pathway (AID 444); details: Jurkat NFAT-bla M1, carbachol, beta-lactamase ratio, 5 h; at 17.2 µM (top of the series) unless noted;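 also: carbachol stimulus at about its EC50 of 1 µM final; % is scaled to controls: 0 for no effect and ±100 for the full control effect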
Summary of the method: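 Jurkat cells with NFAT-driven β-lactamase reporter and co-expressed M1 receptor, stimulated with carbachol (final 1 uM, ~EC50), compound titration, 5 h at 37 °C. CCF4 loaded 1 h at RT; 460/530 nm ratio gave %activity and AC50.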

[3] = Stat Signaling Pathway (AID 446); details: ME-180 (cervical carcinoma) SIE beta-lactamase reporter, IL-6 stimulated, 5 h; at 17.2 µM (top of the series) unless noted;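 also: ME-180 cervical cancer cells given 40 pM IL-6 alongside compound; SIE-controlled beta-lactamase reporter measured as 460/530 nm FRET emission ratio; % is scaled to controls: 0 for no effect and ±100 for the full control effect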
Summary of the method: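 FRET read-out (405 nm excitation, 460/530 nm emission) of a beta-lactamase reporter under a STAT-inducible element in ME-180 cervical carcinoma cells. Cells with compound receive 40 pM IL-6 for 5 h. Values are normalised to AC90 stimulation and AC90 JAK-inhibitor controls.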

[4] = molecular target: Glucocorticoid receptor (Homo sapiens) (UniProt P04150); experiment: GR-GFP Redistribution (AID 450;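 active = compounds whose dose series gives a full or clear partial fitted curve of increased nuclear translocation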; also: potency is read from the fitted curve at half-maximal effect); details: U2OS GR-GFP nuclear translocation, laser cytometry, 2 h; series mostly up to 20.6 µM
Chain of Glucocorticoid receptor (Homo sapiens) (P04150 whole entry, looked up): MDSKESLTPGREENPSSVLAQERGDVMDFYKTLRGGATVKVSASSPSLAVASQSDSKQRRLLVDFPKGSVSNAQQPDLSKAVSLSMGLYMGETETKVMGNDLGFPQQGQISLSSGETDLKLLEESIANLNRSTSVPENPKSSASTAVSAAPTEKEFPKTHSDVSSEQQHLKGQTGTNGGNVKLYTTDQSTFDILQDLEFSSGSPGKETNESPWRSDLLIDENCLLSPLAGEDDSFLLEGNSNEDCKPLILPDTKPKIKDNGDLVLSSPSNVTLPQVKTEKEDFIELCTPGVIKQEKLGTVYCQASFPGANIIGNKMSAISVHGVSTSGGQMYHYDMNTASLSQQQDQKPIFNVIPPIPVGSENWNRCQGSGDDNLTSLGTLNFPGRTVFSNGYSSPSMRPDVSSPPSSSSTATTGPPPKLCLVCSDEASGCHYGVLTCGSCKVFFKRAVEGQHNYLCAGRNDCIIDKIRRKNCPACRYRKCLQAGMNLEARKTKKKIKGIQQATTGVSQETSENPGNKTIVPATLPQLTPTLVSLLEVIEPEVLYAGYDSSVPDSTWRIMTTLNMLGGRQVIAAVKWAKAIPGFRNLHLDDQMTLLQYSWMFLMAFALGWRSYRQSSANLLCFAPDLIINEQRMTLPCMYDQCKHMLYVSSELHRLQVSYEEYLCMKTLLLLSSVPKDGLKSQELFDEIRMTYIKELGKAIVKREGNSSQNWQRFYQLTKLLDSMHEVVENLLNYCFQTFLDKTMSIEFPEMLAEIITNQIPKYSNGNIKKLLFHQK

Fc1cnc(N2CCOCC2)nc1NCc1ccccc1
inactive: activity change, negative = inhibition [1] 10.9% | activity change, negative = inhibition [2] -3.23% | activity, negative = inhibition [3] -8.43% | Potency [4] > 20.6 µM

O=C(OCCN1CCOCC1)c1ccc2c(c1)OCCO2
inactive: activity change, negative = inhibition [1] -10% | activity change, negative = inhibition [2] 19.9% | activity, negative = inhibition [3] 6.54% | Potency [4] > 20.6 µM

CN=C1c2cc3c(Br)c(OC)ccc3n2CCN1C
inactive: activity change, negative = inhibition [1] 4.49% | activity change, negative = inhibition [2] -7.64% | activity, negative = inhibition [3] 6.11% | Potency [4] > 20.6 µM

CCCCC(=O)Nc1c(O)c2ccccc2[nH]c1=O
inactive: activity change, negative = inhibition [1] 4% | activity change, negative = inhibition [2] -5.18% | activity, negative = inhibition [3] 1.28% | Potency [4] > 20.6 µM

C#CC1CN(Cc2ccccc2)CC(C#C)N1C (centres undefined)
inactive: activity change, negative = inhibition [1] 9.35% | activity change, negative = inhibition [2] -2.08% | activity, negative = inhibition [3] 9.92% | Potency [4] > 20.6 µM

C=COC(=O)CSc1nc(-c2cccs2)ccc1C#N
inactive: activity change, negative = inhibition [1] 4.27% | activity change, negative = inhibition [2] -19.4% | activity, negative = inhibition [3] 12.2% | Potency [4] > 20.6 µM

CN(C)CCNc1nc(-c2ccco2)c2c(c1C#N)CC(C)(C)OC2
inactive: activity change, negative = inhibition [1] 9.95% | activity change, negative = inhibition [2] -23% | activity, negative = inhibition [3] 12.9% | Potency [4] > 20.6 µM

Cc1nc2c(c(N3CCOCC3)n1)OCC(=O)N2
inactive: activity change, negative = inhibition [1] 6.3% | activity change, negative = inhibition [2] -1.47% | activity, negative = inhibition [3] 6.75% | Potency [4] > 20.6 µM

CCc1nc(SCc2cccnc2)c(C#N)cc1C
inactive: activity change, negative = inhibition [1] -8.39% | activity change, negative = inhibition [2] -24.2% | activity, negative = inhibition [3] 0.873% | Potency [4] > 20.6 µM

COc1ccc(C(=O)/C=C/Nc2cccc(C)n2)cc1OC
inactive: activity change, negative = inhibition [1] -16.3% | activity change, negative = inhibition [2] 22.7% | activity, negative = inhibition [3] 0.139% | Potency [4] > 20.6 µM

Nc1ccc2cn[nH]c2c1
inactive: activity change, negative = inhibition [1] 4.71% | activity change, negative = inhibition [2] 2.08% | activity, negative = inhibition [3] 6.7% | Potency [4] > 20.6 µM

Cn1nnnc1-c1cc(Br)ccc1NC(=O)c1ccccc1
inactive: activity change, negative = inhibition [1] 28.6% | activity change, negative = inhibition [2] -1.05% | activity, negative = inhibition [3] 24.3% | Potency [4] > 20.6 µM

Cn1c(CSc2ncn[nH]2)nc2ccccc21
inactive: activity change, negative = inhibition [1] -5.65% | activity change, negative = inhibition [2] 3.91% | activity, negative = inhibition [3] 20.6% | Potency [4] > 20.6 µM

CC1(C)Cc2c(sc3c2C(=O)N(c2ccccc2)C2=NCCCN23)CO1
inactive: activity change, negative = inhibition [1] 9.3% | activity change, negative = inhibition [2] -14.6% | activity, negative = inhibition [3] 5.74% | Potency [4] > 20.6 µM

Cc1cc(=O)oc(C)c1C(=O)N[C@@H]1CCCCNC1=O
inactive: activity change, negative = inhibition [1] 9.85% | activity change, negative = inhibition [2] 9.68% | activity, negative = inhibition [3] 9.42% | Potency [4] > 20.6 µM

CCC(=O)Nc1cccc(-c2nnc(SCC(=O)NCc3ccco3)n2C)c1
inactive: activity change, negative = inhibition [1] -2.45% | activity change, negative = inhibition [2] 6.34% | activity, negative = inhibition [3] -2.86% | Potency [4] > 20.6 µM

COc1cc(S(=O)(=O)N2CCN(c3ccc(F)cc3)CC2)ccc1Cl
inactive: activity change, negative = inhibition [1] 5.09% | activity change, negative = inhibition [2] -11.7% | activity, negative = inhibition [3] -12.1% | Potency [4] > 20.6 µM

COc1cccc(C2/C(=C(\O)c3ccc(OC)c(OC)c3)C(=O)C(=O)N2c2cc(C)on2)c1 (centres undefined)
inactive: activity change, negative = inhibition [1] -7.94% | activity change, negative = inhibition [2] 6.78% | activity, negative = inhibition [3] -8.6% | Potency [4] > 20.6 µM

Cc1nnc2n(Cc3ccccc3)c(=O)c3c4c(sc3n12)COC(C(C)C)C4 (centres undefined)
inactive: activity change, negative = inhibition [1] 10.6% | activity change, negative = inhibition [2] -9.5% | activity, negative = inhibition [3] 5.19% | Potency [4] > 20.6 µM

O=C(OCC#CCSc1nnc(-c2ccccc2)o1)c1cccs1
inactive: activity change, negative = inhibition [1] -3.3% | activity change, negative = inhibition [2] -29.9% | activity, negative = inhibition [3] -1.99% | Potency [4] > 20.6 µM

Cc1noc(NS(=O)(=O)c2ccc(NC(=O)COc3ccccc3)cc2)c1C
inactive: activity change, negative = inhibition [1] 2.17% | activity change, negative = inhibition [2] 1.26% | activity, negative = inhibition [3] -0.515% | Potency [4] > 20.6 µM

Cc1cc(C(=O)O)c(CSc2ncn[nH]2)o1
inactive: activity change, negative = inhibition [1] 12.5% | activity change, negative = inhibition [2] 19.7% | activity, negative = inhibition [3] 8.82% | Potency [4] > 20.6 µM

Cc1ccc(C(=O)/C=C/Nc2ccccn2)cc1
inactive: activity change, negative = inhibition [1] 11% | activity change, negative = inhibition [2] 23.5% | activity, negative = inhibition [3] -4.63% | Potency [4] > 20.6 µM

Cc1ccc(C#N)c(SCc2cc3c(cc2Cl)OCO3)n1
inactive: activity change, negative = inhibition [1] 12.7% | activity change, negative = inhibition [2] -1.4% | activity, negative = inhibition [3] 4.71% | Potency [4] > 20.6 µM

CCCOc1ccc(N2C(=O)CC(N(Cc3ccc(S(N)(=O)=O)cc3)C(=O)CC)C2=O)cc1 (centres undefined)
inactive: activity change, negative = inhibition [1] -6.51% | activity change, negative = inhibition [2] 20.1% | activity, negative = inhibition [3] 11.7% | Potency [4] > 20.6 µM

c1coc(CNc2ncnc3ccccc23)c1
inactive: activity change, negative = inhibition [1] -22.1% | activity change, negative = inhibition [2] -14.7% | activity, negative = inhibition [3] -18.3% | Potency [4] > 20.6 µM

Source: PubChem BioAssay (NCATS)
